NOD2 RIPK2 PPI = NOD2-RIPK2 binding disruptors in cells, primary screen, fluorescence, CHO cells, BLA complementation; CCF4 ratio; inhibition, % at 4.98 µM; 360,000 tested, 0.38% active; AID 624267, 2012; in the data active = inhibition above about 21%;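 also: 0% = vehicle only and 100% = reference blocker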
Target sequence (O43353 whole entry, looked up): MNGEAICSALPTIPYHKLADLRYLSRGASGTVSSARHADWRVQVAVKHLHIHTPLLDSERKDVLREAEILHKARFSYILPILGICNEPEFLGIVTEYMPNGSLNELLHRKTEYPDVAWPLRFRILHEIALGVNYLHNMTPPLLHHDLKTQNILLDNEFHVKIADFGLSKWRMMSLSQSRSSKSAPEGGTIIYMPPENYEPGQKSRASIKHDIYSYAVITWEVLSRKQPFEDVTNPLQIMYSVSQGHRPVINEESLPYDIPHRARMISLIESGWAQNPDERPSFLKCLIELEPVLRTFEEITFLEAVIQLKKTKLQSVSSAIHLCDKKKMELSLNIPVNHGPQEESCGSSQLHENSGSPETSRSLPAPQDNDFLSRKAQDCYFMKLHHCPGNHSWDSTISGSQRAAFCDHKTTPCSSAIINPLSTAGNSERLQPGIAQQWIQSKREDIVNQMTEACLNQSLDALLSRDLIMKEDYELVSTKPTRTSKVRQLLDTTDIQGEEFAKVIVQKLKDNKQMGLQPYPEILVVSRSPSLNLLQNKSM
Exocytosis inh = LAMP-1 surface exposure blockers, TALL-104 cells – cell-based, flow cytometry, MLPCN library, primary screen | 360,000 tested, 0.66% active | TALL-104 LAMP-1 surface exposure; cells stimulated with thapsigargin and PMA | AID 651702, 2012 | inhibition, % at 10 µM;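 active = inhibition above about 55%, limit read from the data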
TLR4 MyD88 comp = inhibitors of TLR4-MyD88 association in cells, primary screen, cell-based, HeLa CL3-4, BLA complementation, FRET ratio | AID 861, 2007 | 200,000 tested, 0.18% active | inhibition, % at 8.4 µM | HeLa CL3-4 TLR4/MyD88 BLA complementation | Toll-like receptor 4 (Homo sapiens) + Myeloid differentiation primary response protein …; in the data active = inhibition above about 25%;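 also: 0% = vehicle and 100% = reference inhibitor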
TLR9-MyD88 inh = inhibitors of TLR9-MyD88 association in cells, primary screen, cell-based, CHO, BLA complementation, fluorescence; Toll-like receptor 9 (Homo sapiens) + Myeloid differentiation primary response protein …; inhibition, % at 4.98 µM; CCF4 FRET ratio; 340,000 tested, 0.21% active;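 active = inhibition above the mean over all tested compounds plus 3 SD, cut at about 21% in these data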;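 also: 0% = DMSO only wells and 100% = clavulanate BLA inhibitor control wells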
PRMT1 inh = PRMT1 methyltransferase inhibitors, primary screen, biochemical, fluorescence polarization; Protein arginine N-methyltransferase 1 (Homo sapiens), Q99873; recombinant PRMT1, activity-based probe fluorescence polarization; inhibition, % at 2.79 µM; 370,000 tested, 1.3% active;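 active = inhibition above about 21% made by adding two undisclosed values, limit read from the data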
ABHD5 PLIN5 PPI = ABHD5-PLIN5 interaction inhibitors, primary screen, cell lysate, split luciferase complementation, luminescence; Split G. princeps luciferase complementation, 4 h; 360,000 tested, 0.78% active; Perilipin-5 (Homo sapiens) + 1-acylglycerol-3-phosphate O-acyltransferase ABHD5 (Homo …; AID 602281, 2012; inhibition, % at 4 µM;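 active = inhibition above the mean inhibition across every tested compound plus 3 SD, cut at about 22% in these data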;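 also: 0% = DMSO only wells and the 100% control is not disclosed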
The depositor's hits bear a star; · = not tested or not shown. Most compounds without a hit are left out; they make up all but 2.6% or so of the library.

SMILES	NOD2 RIPK2 PPI	Exocytosis inh	TLR4 MyD88 comp	TLR9-MyD88 inh	PRMT1 inh	ABHD5 PLIN5 PPI
O=[N+]([O-])c1ccc(Nc2nc(NC3CCCCC3)nc(N3CCCC3)n2)cc1	1.6	78.2*	1.6	1.9	-0.4	4.8
CNC[C@@H]1OCc2ccccc2-c2c(n(C)c3ccccc23)C(=O)N([C@@H](C)CO)C[C@@H]1C	·	·	·	·	3.4	·
CCn1c(=S)[nH]c2scc(-c3cccs3)c2c1=O	-10.9	1.8	-8.5	-5.1	23.2*	-10.5
Cc1ccc(-c2nc3c(Cl)cc(C(F)(F)F)cn3c2Cc2ccccc2C(F)(F)F)cc1	-5.4	-12.5	·	·	1.1	-3.7
CC(C)=CCC/C(C)=C/CNC(=O)CC1C[C@H](C(=O)N2CCOCC2)[C@@]2(C)c3[nH]c4ccccc4c3CCN2C1=O (some centres not stated)	-4.0	13.9	·	-2.2	-0.6	-0.1
Cc1noc(C)c1C(=O)Nc1c(F)cc(F)cc1Br	-3.5	-0.5	-3.2	-2.6	4.0	-1.8
CC1=C(SCc2ccccc2)C(=O)c2ccccc2C1=O	11.8	1.3	·	-1.5	65.9*	-9.9
NC1=NC(=O)/C(=C/c2cccc(F)c2)S1	-5.9	-5.8	·	-2.0	-3.3	1.0
COc1cc2c(c(OC)c1OC)[C@@]1(c3ccccc3)CCCCC[C@H]1[C@@H]2NC(=O)C(F)(F)F	·	·	·	·	-3.2	·
COC1=C(Br)C(=O)c2ncccc2C1=O	5.7	107.1*	·	-5.3	1.7	-28.4
CCCCN(CC)CCCNC(=O)c1cn(-c2ccc(OC)cc2)c(=O)c2ccccc12	-0.6	11.1	·	5.6	-2.2	2.5
Cc1ccc2cc(CN(CCCN(C)C)C(=S)NCc3ccccc3)c(=O)[nH]c2c1C	11.6	38.2	-5.5	-1.1	3.9	23.0*
Cc1oc(C(C)(C)C)cc1C(=O)NC1CCN(Cc2ccccc2)CC1	-18.6	0.7	·	-0.3	-4.8	6.1
Cc1ccc(NC2=C/C(=N/S(=O)(=O)c3cccs3)c3ccccc3C2=O)cc1	-10.8	5.6	2.3	-8.1	-4.2	-3.8
CCOc1ccc(C(NC(=O)/C=C/c2ccco2)c2ccc(OC)c(OC)c2)cc1 (configuration not stated)	0.3	1.6	-6.8	-14.2	6.3	11.4
Cc1ccc(C(=O)NC(=S)NNS(=O)(=O)c2ccc(C)cc2)cc1	4.4	-0.2	-7.4	1.8	22.6*	-17.8
Cc1ccccc1NC(=O)CC1SCCNC1=O (configuration not stated)	1.6	1.2	7.7	-0.2	22.0*	-7.7
O=C(c1ccco1)[C@@H]1[C@@H]2C(=O)N(c3ccc(Br)cc3)C(=O)[C@@H]2C2c3ccccc3C=CN21 (some centres not stated)	2.6	-1.1	-10.4	7.6	24.9*	4.4
Cc1cccc(NC(=O)CCc2nnc3ccc(N4CCC(C)CC4)nn23)n1	-2.8	-0.8	·	-0.3	·	0.2
O=C1C=CC(c2c[nH]c3ccccc23)CC1 (configuration not stated)	-8.1	-7.7	·	·	6.7	22.6*
C=CC[C@@H](CC(=O)N(CCO)Cc1ccccc1)C(=O)NC[C@H](OC(=O)[C@@H](CC=C)CC(=O)OC(C)(C)C)c1ccccc1	3.0	-2.3	·	3.3	1.3	22.5*
CC(C)(C)C(=O)/C=c1\s/c(=C\c2ccc(-c3ccc([N+](=O)[O-])cc3)o2)c(=O)n1CC(=O)NC(N)=O	-3.3	58.3*	12.5	4.5	-12.4	1.4
COc1ccc2c(ccc[n+]2[O-])c1	10.9	21.0	·	11.5	2.0	5.2
C=CCN1C(=O)/C(=C/c2ccc(-c3ccc(F)cc3)o2)SC1=S	-5.3	93.2*	·	0.7	3.3	-1.4
O=C(NCc1ccccc1)[C@@H]1CCCN1C(=O)[C@H]1CCCN1C(=O)c1ccc(OC(F)(F)F)cc1	·	·	·	·	2.0	·

Screens (PubChem BioAssay)
